In PubChem BioAssay (NCATS):
Inconclusive results are not listed. Unless noted, calls come from the whole dose curve; as a rule, active = well fitted curve in either direction with a large enough effect (not every such curve was filed as active); inconclusive = small, poorly fitted or top-dose-only effect, or another doubt; inactive = flat fitted curve, though single readings scatter.

Assays:
[1] = AP1 Signaling Pathway (AID 357); details: ME-180 AP-1-bla reporter, EGF-induced, beta-lactamase ratio, 5 h; at 17.2 µM (top of the series) unless noted;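 note: ME-180 reporter cells stimulated with EGF at its EC50 level; % is set by controls: 0 for no effect and ±100 for the full control effect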
Method in brief: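 Read-out was the 460nm/530nm emission ratio (excitation 405nm) after CCF4 loading for 2.5 hours at room temperature. Cells carried an AP-1-driven beta-lactamase reporter, were stimulated with EC50 EGF plus compound for 5 hours, and AC50 values came from titrations.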

[2] = NFAT Signaling Pathway (AID 444); details: Jurkat NFAT-bla M1, carbachol, beta-lactamase ratio, 5 h; at 17.2 µM (top of the series) unless noted;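 note: carbachol stimulus at about its EC50 of 1 µM final; % is set by controls: 0 for no effect and ±100 for the full control effect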
Method in brief: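 Read-out: CCF4 FRET ratio (460 nm/530 nm) after 1 h RT dye loading, used for %activity and AC50 from titration series. Cells: Jurkat NFAT-β-lactamase/M1 line, treated with compound plus 1 uM carbachol for 5 h, 37 °C.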

[3] = Stat Signaling Pathway (AID 446); details: ME-180 (cervical carcinoma) SIE beta-lactamase reporter, IL-6 stimulated, 5 h; at 17.2 µM (top of the series) unless noted;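 note: ME-180 cervical cancer cells given 40 pM IL-6 alongside compound; SIE-controlled beta-lactamase reporter measured as 460/530 nm FRET emission ratio; % is set by controls: 0 for no effect and ±100 for the full control effect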
Method in brief: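 FRET read-out (405 nm excitation, 460/530 nm emission) of a beta-lactamase reporter under a STAT-inducible element in ME-180 cervical carcinoma cells. Cells with compound receive 40 pM IL-6 for 5 h. Values are normalised to AC90 stimulation and AC90 JAK-inhibitor controls.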

[4] = biological target: Glucocorticoid receptor (Homo sapiens) (UniProt P04150); assay: GR-GFP Redistribution (AID 450;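 active = compounds whose dose series gives a full or clear partial fitted curve of increased nuclear translocation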; note: potency is the fitted concentration of half-maximal effect)
Sequence of Glucocorticoid receptor (Homo sapiens) (P04150 whole entry, looked up): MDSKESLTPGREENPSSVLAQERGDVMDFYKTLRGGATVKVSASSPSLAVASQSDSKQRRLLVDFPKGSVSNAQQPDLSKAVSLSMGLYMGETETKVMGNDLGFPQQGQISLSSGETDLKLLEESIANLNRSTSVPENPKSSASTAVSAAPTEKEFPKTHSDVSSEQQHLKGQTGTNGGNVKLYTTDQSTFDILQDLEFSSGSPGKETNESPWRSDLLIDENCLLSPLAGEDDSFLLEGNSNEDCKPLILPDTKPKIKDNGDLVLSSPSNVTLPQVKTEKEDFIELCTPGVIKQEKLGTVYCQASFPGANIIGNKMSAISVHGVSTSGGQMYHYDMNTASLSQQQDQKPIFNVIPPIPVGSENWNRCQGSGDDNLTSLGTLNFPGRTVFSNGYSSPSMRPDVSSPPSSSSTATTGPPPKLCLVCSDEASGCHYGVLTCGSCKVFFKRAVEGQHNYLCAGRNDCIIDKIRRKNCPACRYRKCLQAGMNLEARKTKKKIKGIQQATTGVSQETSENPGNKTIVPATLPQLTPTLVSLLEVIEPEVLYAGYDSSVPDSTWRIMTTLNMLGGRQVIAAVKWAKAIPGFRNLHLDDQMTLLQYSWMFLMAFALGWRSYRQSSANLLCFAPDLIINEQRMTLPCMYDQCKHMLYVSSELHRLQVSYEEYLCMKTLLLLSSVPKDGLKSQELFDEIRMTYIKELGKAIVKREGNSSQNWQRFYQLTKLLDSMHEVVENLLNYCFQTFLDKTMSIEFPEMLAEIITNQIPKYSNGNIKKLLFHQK

c1coc(CNc2ncnc3ccccc23)c1
inactive: activity change, negative = inhibition [1] -22.1% | activity change, negative = inhibition [2] -14.7% | activity, negative = inhibition [3] -18.3% | Potency [4] > 20.6 µM

O=C(O)C1[C@H]2C(=O)N(Cc3cccs3)C[C@]23C=C[C@H]1O3 (stereo not given in full)
inactive: activity change, negative = inhibition [1] 4.68% | activity change, negative = inhibition [2] -3.3% | activity, negative = inhibition [3] 2.6% | Potency [4] > 20.6 µM

CN(C)CC(O)COc1ccc(C(C)(C)c2ccc(OCC(O)CN(C)C)cc2)cc1 (stereo not given)
inactive: activity change, negative = inhibition [1] -0.00757% | activity change, negative = inhibition [2] 1.57% | activity, negative = inhibition [3] -4.4% | Potency [4] > 20.6 µM

CCOc1nc(-c2ccncc2)nc2ccccc12
inactive: activity change, negative = inhibition [1] -12% | activity change, negative = inhibition [2] 2.73% | activity, negative = inhibition [3] -6.2% | Potency [4] > 20.6 µM

Cc1cc(-c2ccc(F)cc2)nc2cc(C(N)=O)nn12
inactive: activity change, negative = inhibition [1] -15.1% | activity change, negative = inhibition [2] -2.99% | activity, negative = inhibition [3] -7.09% | Potency [4] > 20.6 µM

COc1ccc(/C(O)=C2\C(=O)C(=O)N(Cc3ccco3)C2c2cc(OC)ccc2OC)cc1 (stereo not given)
inactive: activity change, negative = inhibition [1] 8.52% | activity change, negative = inhibition [2] -18% | activity, negative = inhibition [3] -17.9% | Potency [4] > 20.6 µM

COC(=O)c1ccc(CSc2nc(N3CCOCC3)c3c(c2C#N)CC(C)(C)OC3)o1
inactive: activity change, negative = inhibition [1] -9.04% | activity change, negative = inhibition [2] -8.92% | activity, negative = inhibition [3] 20% | Potency [4] > 20.6 µM

COc1ccc(C2(CN(C(C)=O)C(C)=O)CCCC2)cc1OC
inactive: activity change, negative = inhibition [1] 4.19% | activity change, negative = inhibition [2] 4.27% | activity, negative = inhibition [3] 1.89% | Potency [4] > 20.6 µM

CC1CC(C(F)(F)F)n2ncnc2N1 (stereo not given)
inactive: activity change, negative = inhibition [1] 5.99% | activity change, negative = inhibition [2] -3.22% | activity, negative = inhibition [3] 12.9% | Potency [4] > 20.6 µM

CCn1nc(NC(=O)c2ccco2)c2cc3ccccc3nc21
inactive: activity change, negative = inhibition [1] -5.14% | activity change, negative = inhibition [2] 5.58% | activity, negative = inhibition [3] -7.47% | Potency [4] > 20.6 µM

O=C(CN1C(=O)c2ccccc2S1(=O)=O)NCCSCc1ccco1
inactive: activity change, negative = inhibition [1] -8.94% | activity change, negative = inhibition [2] 8.79% | activity, negative = inhibition [3] -4.36% | Potency [4] > 20.6 µM

COC(=O)c1ccccc1NC(=O)C1COc2ccccc2O1 (stereo not given)
inactive: activity change, negative = inhibition [1] -7.17% | activity change, negative = inhibition [2] -19.3% | activity, negative = inhibition [3] 2.58% | Potency [4] > 20.6 µM

CN(C)/C=C1\N=C(c2ccc(Cl)cc2Cl)OC1=O
inactive: activity change, negative = inhibition [1] -19.5% | activity change, negative = inhibition [2] -5.67% | activity, negative = inhibition [3] 3.89% | Potency [4] > 20.6 µM

CCCc1nnc(SCc2ccc(OCC)cc2)n1N
inactive: activity change, negative = inhibition [1] 4.67% | activity change, negative = inhibition [2] 7.42% | activity, negative = inhibition [3] 10.4% | Potency [4] > 20.6 µM

Cn1cc(Cl)nc1C(O)c1ccccc1 (stereo not given)
inactive: activity change, negative = inhibition [1] 2.37% | activity change, negative = inhibition [2] -2.26% | activity, negative = inhibition [3] 6.92% | Potency [4] > 20.6 µM

Cc1nc2n[nH]c(N)c2c2c1COC(C)(C)C2
inactive: activity change, negative = inhibition [1] 3.75% | activity change, negative = inhibition [2] -4.48% | activity, negative = inhibition [3] 3.57% | Potency [4] > 20.6 µM

O=C(O)CC(C(=O)OCC1CCCO1)N1CCOCC1 (stereo not given)
inactive: activity change, negative = inhibition [1] 9.13% | activity change, negative = inhibition [2] -2.84% | activity, negative = inhibition [3] -0.575% | Potency [4] > 20.6 µM

Cn1c(N2CCN(c3ccccn3)CC2)nc2c1c(=O)n(Cc1ccccc1Cl)c(=O)n2C
inactive: activity change, negative = inhibition [1] 4.27% | activity change, negative = inhibition [2] 8.29% | activity, negative = inhibition [3] -8.44% | Potency [4] > 20.6 µM

Cc1nnc2n(-c3ccccc3)c(=O)c3c4c(sc3n12)COC(C(C)C)C4 (stereo not given)
inactive: activity change, negative = inhibition [1] -3.43% | activity change, negative = inhibition [2] -28.2% | activity, negative = inhibition [3] 4.52% | Potency [4] > 20.6 µM

COc1ccc(Nc2nc(Nc3ccc(OC)cc3)nc(-n3[nH]c(=O)c(C)c3C)n2)cc1
inactive: activity change, negative = inhibition [1] 22.4% | activity change, negative = inhibition [2] -1.75% | activity, negative = inhibition [3] 8.62% | Potency [4] > 20.6 µM

CCCCOc1ccc(C(=O)NCC(=O)NCC(=O)OCC)cc1
inactive: activity change, negative = inhibition [1] -0.159% | activity change, negative = inhibition [2] -7.6% | activity, negative = inhibition [3] -5.03% | Potency [4] > 20.6 µM

Nc1ccc2oc3ncccc3c(=O)c2c1
inactive: activity change, negative = inhibition [1] 7.58% | activity change, negative = inhibition [2] 10.7% | activity, negative = inhibition [3] -3.84% | Potency [4] > 20.6 µM

C=COC(=O)CSc1nc(-c2cccs2)ccc1C#N
inactive: activity change, negative = inhibition [1] 4.27% | activity change, negative = inhibition [2] -19.4% | activity, negative = inhibition [3] 12.2% | Potency [4] > 20.6 µM

COCCCNC(=O)C(C#N)c1nc2ccccc2nc1N1CCCC1 (stereo not given)
inactive: activity change, negative = inhibition [1] 5.84% | activity change, negative = inhibition [2] 8.15% | activity, negative = inhibition [3] 20.8% | Potency [4] > 20.6 µM

Cn1c(=O)n(CCc2ccccc2)c(=O)c2c1ncn2Cc1ccccc1
inactive: activity change, negative = inhibition [1] -15.9% | activity change, negative = inhibition [2] -7.53% | activity, negative = inhibition [3] -18.1% | Potency [4] > 20.6 µM
